Molecules are shown by their SMILES. “And” between values parts separate entries of the source, which are not always exact repeats. Equal values may be shown once. Screen size: about 290,000 compounds; about 27,000 (9.3%) were called active. This is one part of a sample in which actives are shown more often than they occur. No stated cut-off is given here; in the data, active means inhibition mostly above about 28% (no sharp cut-off); inactive means mostly below about 43%.

The nature of this assay: A qHTS for Small Molecule Inhibitors of Shiga Toxin. Further: 0% is about no effect. The following applies: Vero cells, Shiga toxin protein synthesis inhibition reporter; at 38.7 µM, hits give high values. (qHTS replaces the single test concentration by a dilution series.)
`COc1ccc(CCNc2nc(C)cc(C)n2)cc1OC`: the inhibition (in general, the change of the read-out against control, counted positive when it falls) was 23.6% (inactive).
For `CCOC(=O)N1CCC(NC(=O)CCc2ccccc2)CC1`, the inhibition is -1.93% (inactive).
The same measure for `COC(=O)c1c(C)[nH]c(C)c1-c1ccc([N+](=O)[O-])cc1`: 21.5% (inactive).
Regarding `COc1cc2ccccc2cc1C(=O)Nc1nc(C)c(C(C)=O)s1`, the inhibition was 69.5% (active).
For the compound `COc1ccc(-c2nn(-c3ccccc3)cc2C(=O)Nc2nccs2)cc1OC`, the inhibition is 12.9% (inactive).
With `CCC(C)(C)n1nnnc1C(c1ccc(OC)c(OC)c1)N1CCN(C(=O)c2ccco2)CC1` (configuration not stated), the inhibition was -11.9% (inactive).
The same measure for `COc1cc(S(=O)(=O)Nc2ncn[nH]2)ccc1Cl`: -3.71% (inactive); for `COc1ccccc1C1/C(=C(/O)c2ccc(OC(C)C)cc2)C(=O)C(=O)N1c1cc(C)on1` (configuration not stated): -22.9% (inactive); for `Cc1cccc(NC(=O)/C=C/c2ccc3c(c2)OCO3)n1`: 70.2% (active).
Under `O=C(Nc1ccc(OCC(=O)N2CCOCC2)cc1)c1cc(F)c(F)cc1Cl` stands 24.7% (inactive); under `Cc1[nH][nH]c(=O)c1C(c1ccc2c(c1)OCO2)c1c(C)[nH][nH]c1=O`, -5.46% (inactive).
In the case of `CC(C)NC(=O)COCc1cc(-c2ccc3c(c2)OCO3)on1`, the inhibition is 45.3% (active).
Under `O=C(Nc1c2c(nc3ccccc13)CCCC2)c1ccccc1Br` stands 13.1% (inactive); under `NS(=O)(=O)c1ccc2nc(NC(=O)CS(=O)(=O)c3ccc(F)cc3)sc2c1`, -4.57% (inactive).
Under `CC12CN3CCN(CC(C3)/C1=N\NC(=O)c1ccccc1N)C2` stands 60.8% (active).
In the case of `CCOc1c(OC)cccc1C(=O)NCC1(c2ccccc2)CCCC1`, the inhibition is -6.29% (inactive).
On to `Cc1ccc(C)c(NC(=S)NNC(=S)Nc2ccc(C(C)C)cc2)c1`, for which the inhibition is 50.1% (active).
The same measure for `COC(=O)N/N=C/c1ccc(/C=N/NC(=O)OC)cc1`: -9.65% (inactive); for `Cc1ccc(N2CCN(C(=O)c3cccs3)CC2)c(C)c1`: 8.46% (inactive).
The same measure for `Cc1cc(C)cc(C(=O)NCCN2CCOCC2)c1`: -7.36% (inactive); for `CN(C)CCN=c1cc(-c2ccccc2)oc2ccc(Cl)cc12`: 129% (active).
Under `COc1cc(-c2n[nH]c(=S)n2Cc2ccccc2)cc(OC)c1OC` stands -7.08% (inactive).
On to `CC(=O)Nc1ccc(CC#N)cc1`, for which the inhibition was -1.48% (inactive).
As for `NC(=O)CCN1CCN(S(=O)(=O)/C=C/c2ccccc2)CC1`, the inhibition is 3.87% (inactive).
On to `COc1ccccc1C(=O)N1C(CC(=O)Nc2ccccc2C)C(=O)NC2CCCCC21` (configuration not stated), for which the inhibition is -1.4% (inactive).
The same measure for `CCOc1cc(/C=C2\SC(N3CCCCC3)=NC2=O)ccc1O`: 67.1% (active).
Under `Cc1nc2ccc(C(=O)N/N=C/c3ccc(O)cc3)cc2[nH]1` stands 22.1% (inactive); under `COC(=O)Cc1ccc(Oc2ncc(C(F)(F)F)cc2Cl)cc1`, 26.3% (inactive).
The same measure for `Cc1ccc(Nc2nc(N)nc(CSc3nnc(C)s3)n2)cc1`: 97.7% (active); for `O=C(Nc1cccc(NC(=O)c2ccco2)c1)c1cnccn1`: 7.98% (inactive).
For `COCCCNC(=O)/C(C#N)=C/c1c(N2CCCCCC2)nc2ccccn2c1=O`, the inhibition was -3.53% (inactive).
The same measure for `CN(Cc1ccccc1)CC(O)COc1ccc(CNCc2cc3ccccc3s2)cc1` (configuration not stated): -3.31% (inactive).
Turning to `Clc1cc(NC2CCCCC2)ncn1`, the inhibition was -10.3% (inactive).
The same measure for `CCn1c(SCC(=O)N(C)C2CCS(=O)(=O)C2)nnc1-c1cccs1` (configuration not stated): -0.571% (inactive); for `O=S(=O)(NCCc1ccncc1)c1ccccc1`: -5.04% (inactive); for `Cc1cccc(-n2nc3c(c2NC(=O)c2cc4ccccc4o2)CS(=O)(=O)C3)c1`: -6.86% (inactive).
Consider `O=C(Nc1nonc1-c1ccc(Cl)cc1)c1ccco1`, for which the inhibition is 6.78% (inactive).
The same measure for `COCCNC(=O)c1snc2ccc(Cl)cc12`: 51.4% (active); for `CC1(C)Cc2ccccc2/C(=C/C(=O)c2ccccc2)N1`: -3.39% (inactive); for `CN(CC(=O)Nc1ccccc1C(F)(F)F)C(=O)Cc1ccccc1F`: 16.3% (inactive).
Under `O=C(Cn1c[n+](CC(=O)c2ccc([N+](=O)[O-])cc2)cn1)c1ccc([N+](=O)[O-])cc1` stands -3.01% (inactive) and 31.4% (inactive).
Under `COc1cc(SC)ccc1C(=O)Nc1nc(C)cs1` stands -19.5% (inactive).
As for `CC(O)c1ccc(OCCN(C)c2ccccn2)cc1` (configuration not stated), the inhibition is 87.4% (active).
On to `CC(C)Oc1ccc(CN2CCC(n3nccc3NC(=O)c3cccnc3)CC2)cc1`, for which the inhibition is -10.5% (inactive).
For the compound `CS(=O)(=O)c1ccc2nc(NC(=O)c3ccc(Cl)nc3)sc2c1`, the inhibition was 70.7% (active).
Turning to `COC(=O)Cn1cnc2scc(-c3ccc(C)c(C)c3)c2c1=O`, the inhibition was -16.4% (inactive).
Consider `O=S(=O)(Nc1ccc(Oc2ncccn2)c(Cl)c1)c1ccc(F)cc1`, for which the inhibition is -3.73% (inactive).
The same measure for `CCC(=O)Nc1nnc(S(=O)(=O)N(CC(C)C)c2ccccc2)s1`: 1.25% (inactive); for `CCCCNC(=S)NNC(=O)c1cc(C)on1`: 6.4% (inactive); for `COc1cccc(N(C(=O)CNC(=O)c2ccco2)C(C(=O)NC2CCCCC2)c2cccnc2)c1` (configuration not stated): -9.43% (inactive).
`O=C1CCCC(O)=C1N=Nc1ccc2ncsc2c1`: the inhibition was 87.8% (active).
`Cc1cccn2c(=O)c3cc(C(=O)NC4CCCCC4)sc3nc12`: the inhibition was -2.1% (inactive).
Under `S=c1[nH]nc(Nc2ccccc2)s1` stands -13.5% (inactive); under `CCS(=O)(=O)c1ccc2oc(SCC(=O)N3c4ccccc4CC3C)nc2c1` (configuration not stated), -14.6% (inactive); under `COCC1CCN(C(=O)C2CCC(=O)N(Cc3cccc(C(F)(F)F)c3)C2)CC1` (configuration not stated), 38.4% (active).
The same measure for `C=CCC1(CC=C)CCCN1C(=O)c1cc(COc2ccc(-n3cncn3)cc2)on1`: 40.9% (inactive).
The same measure for `CCc1ccc(OCC(=O)NCC(c2ccc(Cl)cc2)N2CCCCC2)cc1` (configuration not stated): -3.91% (inactive); for `Cc1ccccc1C(=O)N1CCN(c2ccc(NC(=O)c3cccs3)cc2)CC1`: -18.3% (inactive).
As for `COc1c(C(C)C)oc2cc3oc(=O)ccc3cc12`, the inhibition is 34% (inactive).
Under `Cc1ccc(Cn2c(=N)c(S(=O)(=O)c3ccc(C)cc3)cc3c(=O)n4ccccc4nc32)cc1` stands -2.01% (inactive).
The same measure for `CCS(=O)(=O)C1=NSC2=NC(=O)/C(=C\c3ccc(OS(=O)(=O)c4ccccc4)cc3)C(=N)N21`: 14.7% (inactive); for `CCOC(=O)c1cc2cc(C)ccc2[nH]1`: 168% (active).
The same measure for `O=C(CN(C(=O)c1csnn1)c1ccc(Br)cc1)NC1CCCC1`: -6.01% (inactive); for `CCCCSCCCNC(=O)C1CCC(CNS(=O)(=O)c2ccc(NC(C)=O)cc2)CC1` (configuration not stated): -4.92% (inactive).
On to `Cc1nc2sccn2c(=O)c1S(=O)(=O)NCCc1ccccc1`, for which the inhibition was -9.77% (inactive).
Under `COc1ccc(Cn2c(=S)[nH]c3cc(C(=O)NCCCN4CCOCC4)ccc3c2=O)cc1` stands 18.7% (inactive).
With `COc1ccc(/C=N/N(C)C2=NS(=O)(=O)c3ccccc32)cc1OC`, the inhibition is -11.4% (inactive).
For the compound `COc1ccc(N2CCN(C(=O)/C(C#N)=C/c3ccccc3)CC2)cc1`, the inhibition is 33.9% (inactive).
For the compound `CCOc1ccc(OCc2ccc(C(=O)N(C)c3ccccc3)o2)cc1`, the inhibition is 13% (inactive).
With `Cc1cc(C)c2c(-c3ccc(F)cc3)c(C#N)c(=O)n(C)c2n1`, the inhibition was -4.95% (inactive).
`O=C(CNC(=O)c1cccs1)N/N=C/c1cccc(Br)c1`: the inhibition is -5.46% (inactive).
In the case of `COCCCN1C(=O)C(=O)/C(=C(/O)c2ccc(S(=O)(=O)N3CCOCC3)cc2)C1c1ccc(F)cc1` (configuration not stated), the inhibition is -3.02% (inactive).
In the case of `COCCC(=O)N1CCC(Oc2ccc(C(=O)NCc3ccon3)cc2)CC1`, the inhibition was -10.3% (inactive).
Under `COC(=O)[C@@H](Cc1ccccc1)NC(=O)NCCc1ccccc1` stands 15.6% (inactive); under `CCc1ccccc1N(CC(=O)NCC1CCCO1)C(=O)CCC(=O)Nc1nccs1` (configuration not stated), -6.86% (inactive); under `CC(C)(C)c1ccc(C(=O)NNC(=O)Cc2ccccc2)cc1`, 76.6% (active).
As for `Cc1ccc(OCCCC(=O)Nc2ccc(S(=O)(=O)Nc3cc(C)nc(C)n3)cc2)cc1`, the inhibition is 12.9% (inactive).
For `O=c1c(-c2ccccc2)coc2c(CN3CCOCC3)c(O)ccc12`, the inhibition is 7.81% (inactive).
Under `CCOC12CC(C)(C)CC(C)(CC3=C1C(=O)CC(C)(C)C3)C2` (configuration not stated) stands -2.06% (inactive); under `COc1ccc(/C=C/C(=O)NC(=S)N2CCCC(C(N)=O)C2)cc1` (configuration not stated), 12.4% (inactive); under `Cc1ccc(-c2cc(C(=O)Nc3nn[nH]n3)c3ccccc3n2)c(C)c1`, -11.6% (inactive).
`COc1ccccc1Oc1nc(-c2cccnc2)nc2ccccc12`: the inhibition is 10.4% (inactive).
Under `CC1CCN(S(=O)(=O)c2ccc3c(c2)n(C)c(=O)n3C)CC1` stands -5.36% (inactive).
Under `CC(C)CNC(=S)Nc1ccc(F)cc1` stands 13.2% (inactive).
The same measure for `Cc1cc2c(cc1C)NC(c1ccccn1)C1=C(CC(C)(C)CC1=O)N2` (configuration not stated): 51.7% (active).
Regarding `COc1ccc(NS(=O)(=O)c2cc(C(=O)Nc3ccccc3C(=O)O)ccc2C)cc1`, the inhibition was -9.69% (inactive).
Take `COc1cccc2cc(C(=O)NCc3ccc(C)cc3)c(=N)oc12`: the inhibition is 15.9% (inactive).
In the case of `COc1cc(OC)c(C(=O)NC2CCCCCC2)cc1OC`, the inhibition is -10.7% (inactive).
Under `CCC1=Nc2cc(C(=O)NCCN3CCCC3)ccc2Sc2ccc(C)cc21` stands -6.55% (inactive); under `Cc1ccsc1C(=O)N/N=C/c1ccc([N+](=O)[O-])cc1`, 64% (active); under `COc1ccccc1OCc1nnc(SCC(N)=O)n1-c1ccccc1`, 7.34% (inactive).
Under `Cc1cc(-c2nnc(CCC(=O)NC(c3ccccc3)c3ccccc3)o2)no1` stands 35.4% (active); under `COc1ccc(C2CC(c3ccccc3)=NN2C(=O)COC(=O)COc2ccccc2)cc1` (configuration not stated), 30.8% (inactive).
Under `COC(=O)c1cc(NS(=O)(=O)c2ccc3c(c2)c(=O)n(C)c(=O)n3C)cc(C(=O)OC)c1` stands -1.69% (inactive).
As to `Cc1ccc(-c2csc(-c3c[nH]c4ccccc34)n2)cc1`, the inhibition is 111% (active).
Under `O=C(Nc1ccccc1)c1cc2ccccc2[nH]1` stands 116% (active).
For `O=C(NCc1cccc(Cl)c1)C1CCC(=O)N(C2CC2)C1` (configuration not stated), the inhibition was 1.78% (inactive).
The same measure for `Cc1c(CC(=O)NCC(=O)NCC(=O)O)c(=O)oc2cc3oc4c(c3cc12)CCCC4`: 2.91% (inactive).
With `CN(Cc1ccccc1)C(=O)CSc1nc2ccccc2[nH]1`, the inhibition is 70.2% (active).
As for `O=C(CCC(=O)Nc1ccccc1)N/N=C/c1ccccc1F`, the inhibition is 144% (active).
Under `CSc1nnc(C2CCCN(CC(=O)Nc3ccccc3N3CCOCC3)C2)n1C(C)C` (configuration not stated) stands -9.97% (inactive); under `Cc1ccccc1NC(=O)C1CCN(C(=O)NC2CCCCC2)CC1`, -5.42% (inactive).
As to `O=C(COc1ccc(Cl)cc1)Nc1ccc2oc(=O)ccc2c1`, the inhibition is 6.26% (inactive).
`Cc1ccc(-c2nc(COC(=O)c3c(C)noc3C)cs2)cc1`: the inhibition was 104% (active).
Under `NC(=O)C1CC(=O)N(c2ccc(OCC(=O)NCc3ccccc3)cc2)C1` (configuration not stated) stands -19.2% (inactive); under `COc1cccc(CN(C)CC(O)COC(c2ccccc2)c2ccccc2C)c1` (configuration not stated), -8.7% (inactive); under `CSc1ccccc1NC(=O)c1cc(Cl)sc1Cl`, 25.1% (inactive).

(Values after PubChem BioAssay AID2315 (National Center for Advancing Translational Sciences (NCATS), 2010).)
